# Data: PubChem BioAssay (EPA / NIEHS)
# The source made the active and inactive calls. The calls were made as follows: active = hit-call score of the fitted dose curve at least 0.9, where 1 is the maximum; inactive = score below 0.9.
# Assay: ATG_Ets_CIS: Attagene CIS-FACTORIAL HepG2 Assay for human Erythroblast Transformation Specific (ETS) (AID 2282941)
# Conditions: HepG2 ETS cis-reporter transcription, actives raise or lower the signal
# Experimental: ATG_CIS is a cell-based, multiplexed-readout assay that uses HepG2, a human liver cell line, with measurements taken at 24 hours after chemical dosing in a 24-well plate.ATG_Ets_CIS is one of 52 assay component(s) measured or calculated from the ATG_CIS assay. It is designed to make measurements of mRNA induction, a form of inducible reporter, as detected with fluorescence intensity signals by Reverse transcription polymerase chain reaction (RT-PCR) and Capillary electrophoresis technology.Data from the assay component ATG_Ets_CIS was analyzed into 1 assay endpoint. This assay endpoint, ATG_Ets_CIS, was analyzed with bidirectional fitting relative to DMSO as the negative control and baseline of activity. Using a type of inducible reporter, measures of mRNA for gain or loss-of-signal activity can be used to understand the reporter gene at the transcription factor-level as they relate to the gene ETS1. Furthermore, this assay endpoint can be referred to as a primary readout, because this assay has produced multiple assay endpoints where this one serves a reporter gene function. To generalize the intended target to other relatable targets, this assay endpoint is annotated to the dna binding intended target family, where the subfamily is winged helix-turn-helix.
# Human liver HepG2 cells are transiently transfected with multiple reporter transcription units (MRTUs) in 6-well plates using FuGene 6 reagent (Roche; 3 ml FuGene/1 mg DNA). The MRTU constructs are regulated by a cis-regulating element (promoter). […] A major difference between the CIS and TRANS system is that in CIS activities of endogenous TFs are measured, whereas the TRANS assay evaluates changes in activities of exogenous, chimeric NR-Gal4 proteins. […] At the end of 24 hour incubation, total RNA was isolated using TriZol reagent (Invitrogen). The isolated RNA is then reverse-transcribed using oligo(dT) primer and Mo-MLV reverse transcriptase (Invitrogen) with DNAse I (Ambion) treatment for 30 min. The one-tenth of the produced cDNA was amplified by PCR using Taq DNA polymerase (Invitrogen) and two reporter sequence-specific primers. The PCR products were fluorescently labeled by primer extension with 6-arboxyfluorescein (6-FAM) 5'-labeled reporter sequence-specific primer (2 min at 95 C, 20 s at 68 C and 10 min at 72 C) and these products were digested with 5U of HpaI (New England Biolabs) for 2h at 37 C. The fragments were purified using Qiaquick PCR columns (Qiagen), analyzed on an ABI 3130xL genetic analyzer (Applied Biosystems) with peak positions identified by using a set of X-rhodamine (ROX)-labeled MapMarker1000 molecular weight standards (BioVentures). The raw capillary electrophoresis data was processed using Attagraph software (Attagene).
row,SMILES,outcome
1,CO[C@@H]1COCC[C@@H]1N[C@@H]1CC[C@@](C(=O)N2CCc3ncc(C(F)(F)F)cc3C2)(C(C)C)C1,inactive
2,O=C1OC(c2ccc(O)cc2)(c2ccc(O)cc2)c2ccccc21,inactive
3,O=C(NS(=O)(=O)/C=C/c1cccs1)c1ccc(F)cc1Br,inactive
4,CC1=C(C)S(=O)(=O)CCS1(=O)=O,inactive
5,CCCCCCCC(=O)OC,inactive
6,CC(=O)O,inactive
7,O=Cc1ccccc1C=O,inactive
8,CC(=O)S[C@H](C(=O)N[C@H]1Cc2ccccc2[C@H]2CCC[C@@H](C(=O)O)N2C1=O)C(C)C,inactive
9,CCCCC(CC)CO (stereo not given),inactive
10,CC(COCC(C)OC(=O)c1ccccc1)OC(=O)c1ccccc1 (stereo not given),inactive
11,CC(C)c1cccc(C(C)C)c1,inactive
12,CN(C)CCCN1c2ccccc2Sc2ccc(Cl)cc21,inactive
13,CN(C)C(=O)NC1(c2ccccc2)CCN(CC[C@@]2(c3ccc(F)c(F)c3)CN(C(=O)c3ccccc3)CCO2)CC1,inactive
14,CC(C)COC(=O)CCCCC(=O)OCC(C)C,inactive
15,CC(C)NCC(O)c1ccc(O)c(O)c1 (stereo not given),inactive
16,NCCOCCOCCN,inactive
17,Cc1cc(Cc2ccc(N)c(C)c2)ccc1N,inactive
18,CC(C)(O)c1ccc(CNC(=O)c2cccnc2Oc2ccc(F)cc2)cc1,inactive
19,CCCCCCC(C=O)=Cc1ccccc1,inactive
20,C/C=C/C=C/C(=O)O,inactive

row,SMILES,outcome
1,CC(=O)[C@@]1(O)CC[C@H]2[C@@H]3CCC4=CC(=O)CC[C@]4(C)[C@H]3CC[C@@]21C,inactive
2,CN(C)C(=O)NC1(c2ccccc2)CCN(CCC[C@]2(c3ccc(Cl)c(Cl)c3)CCCN(C(=O)c3ccccc3)C2)CC1,inactive
3,CC(C)(C)c1ccccc1,inactive
4,O=C1NC(=O)C(c2ccccc2)(c2ccccc2)N1,inactive
5,CCCC(=O)O,inactive
6,CCCCOC(=O)CCCCC(=O)OCCCC,inactive
7,CSc1ccc(Oc2ccc(S(N)(=O)=O)cc2CN(C)C)cc1C,inactive
8,Cn1cnc2c1c(=O)[nH]c(=O)n2C,inactive
9,OCC(CO)n1cnc(-c2ccc(F)cc2)c1-c1ccnc(Oc2ccccc2)n1,inactive
10,CCCC[C@H]1CN(CC2CCOCC2)C(=O)OC12CCN(C1(C)CCN(C(=O)c3c(C)ncnc3C)CC1)CC2,inactive
11,CCCCCCCCCC[N+](C)(C)[O-],inactive
12,Oc1ccc(O)cc1,inactive
13,CCCCC(CC)COC(=O)CCCCCCCC(=O)OCC(CC)CCCC (stereo not given),inactive
14,CCc1nc(N)nc(N)c1-c1ccc(Cl)cc1,inactive
15,COc1ccc(C(=O)Nc2nc3ccccc3c(NCc3ccccc3)c2C#N)cc1,inactive
16,O=C1c2c(O)cccc2Cc2cccc(O)c21,inactive
17,COC(=O)CCCC(=O)OC,inactive
18,CC(=O)OC1CC(C)OC(C)O1 (stereo not given),inactive
19,NC=O,inactive
20,CC1(C)C(=O)NC(=O)N1CO,inactive
